Data taken from PubChem BioAssay (NCI).
Compounds without any hit were thinned out: in the full panel of roughly 83,000, 20% have a hit.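 The endpoint reported here, percent growth, reads 100 for growth as untreated, 0 for no net growth and -100 for all cells dead.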 Values without a mark were called inactive. Activity calls are given as the source filed them. Rule for the calls: active = growth percent below 10; inactive = the rest.

Columns and labels:
Test in all cases: NCI-60 one-dose screen, 48 h (100 = growth as untreated, 0 = no growth, -100 = all killed)
Settings in all cases: 10 µM unless noted
NCI-H23 lung = system: NCI-H23 lung
NCI-H226 lung = system: NCI-H226 lung
NCI-H322M lung = system: NCI-H322M lung
HOP-62 NSCLC = system: HOP-62 NSCLC
NCI-H460 lung = system: NCI-H460 lung
NCI-H522 lung = system: NCI-H522 lung
A549/ATCC NSCLC = system: A549/ATCC NSCLC
786-0 renal = system: 786-0 renal
COLO 205 colon = system: COLO 205 colon

Row | SMILES | growth (NCI-H23 lung) [%] | growth (NCI-H226 lung) | growth (NCI-H322M lung) [%] | growth (HOP-62 NSCLC) | growth (NCI-H460 lung) | growth (NCI-H522 lung) | growth (A549/ATCC NSCLC) [%] | growth (786-0 renal) | growth (COLO 205 colon)
1 | Cc1nc(-c2ccc(Cl)cc2)ccc1NC(=O)Nc1cccc(C(F)(F)F)c1 | 95.6 | 97.9% | 109 | 109% | 64.5% | 52.9% | 93.1 | 101% | 121%
2 | COc1ccccc1N1CCN(CCCOc2ccc(OCCCN3CCN(c4ccccc4OC)CC3)c(C(=O)c3cc(OC)c(OC)c(OC)c3)c2)CC1 | 95.4 | 111% | 96.5 | 113% | 115% | 106% | 109 | 105% | 99.5%
3 | O=c1c2ccccc2sc2c(NCCN3CCOCC3)nc3ccccc3c12 | 68 | 59.2% | 104 | 52% | 27.3% | 63.1% | 43.1 | 48.5% | 21.9%
4 | C[C@]12CC[C@@H]3c4ccc(O)c(N)c4CC[C@H]3[C@@H]1CC[C@@H]2O | 101 | 112% | 114 | 143% | 102% | 82.6% | 99.9 | 118% | 123%
5 | C=C1C(=O)O[C@H]2[C@H]1CC/C(C(=O)Nc1ccc(OC)c(C(N)=O)c1O)=C\CC[C@@]1(C)O[C@@H]21 | 73.4 | 61.3% | 108 | 85.1% | 92% | 5.78% (active) | 77.8 | 43.1% | 10.7%
6 | O=c1c(-c2ccc3c(c2)OCO3)coc2c(CO)c(O)ccc12 | 56.8 | -35.6% (active) | 16.6 | -54.1% (active) | 9.52% (active) | 36.7% | 49.2 | 23.6% | 113%
7 | CCC1(C(N)=O)CC2C=CC1CC2 (stereo not drawn) | 249 | 109% | 114 | 136% | 113% | 99.1% | 102 | 171% | 94.8%
8 | COc1ccc(-c2cc3ccc(N(C)C)cc3nc2N)c(F)c1 | 19 | 48.2% | 66.9 | 40.3% | 31.9% | 31% | 40.8 | 48.3% | 12.2%
9 | Nc1ncnc2c1c(-c1ccc(Oc3ccccc3)cc1)nn2C[C@H]1SSC[C@@H]1O | 53.2 | 22.9% | 46.9 | 49.7% | 22% | -3.56% (active) | 31 | 66.2% | 6.71% (active)
10 | Fc1cccc(F)c1C#Cc1ccc2cccnc2c1 | 79.5 | 101% | 89.8 | 89.5% | 86% | 75.8% | 82.6 | 113% | 96.4%
11 | C=C1C(=O)O[C@H]2[C@H]1CC/C(COC(=O)CCCC(=O)OC/C1=C/CC[C@@]3(C)O[C@H]3[C@H]3OC(=O)C(=C)[C@@H]3CC1)=C\CC[C@@]1(C)O[C@@H]21 | 29.2 | -44.4% (active) | 90 | 79.6% | 64.5% | -80.3% (active) | 73.5 | -34.1% (active) | -44.9% (active)
12 | COc1ccc(Cl)cc1NC(=O)c1cc2c(n1C)-c1nc(NC(=O)C(C)C)sc1CC2 | 89.4 | 61.3% | 99.1 | 85.7% | 94% | 49.9% | 71.5 | 88.1% | 96.8%
